Pf Dd2 inh – Plasmodium falciparum Dd2 growth inhibition. AID 1347417. Potency, µM (highest dose often 28.9 µM), usual class: inhibitors. P. falciparum Dd2 growth, SYBR Green, 72 h. 120,000 tested, 4.3% active; active = well fitted inhibition curve with a large enough effect; note: nearly all actives have a fitted effect of over 65% in size
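Readout: SYBR Green fluorescence, 485 nm excitation, 535 nm emission, after ~16 h lysis at 37C. Before that, Dd2-infected red cells (2.5% hematocrit) grew 72 h with compound, 29 uM top final concentration.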
Each line names hits and unclear results; the compound was inactive in the other large screens. Only a selection was taken, and hits are over-represented in it overall.

N#Cc1cccc(-c2ccnc(N[C@H]3CO[C@H]4[C@@H]3OC[C@H]4OC(=O)Nc3cccc4ccccc34)n2)c1	Pf Dd2 inh 11µM
COc1cccc(NC(=O)NC[C@@H]2C=C(C)[C@H](CC(=O)N3CCOCC3)C[C@H]2C(C)C)c1	none
COc1cccc(N2CC(NC(=O)C3CCCC3)CC2=O)c1 (configuration not stated)	none
Cc1cccc(NC(=O)Cn2ccn3nc(-c4ccc(F)cc4)c(CO)c3c2=O)c1C	none
O=C(c1ccc2c(c1)OCO2)N1CCC2(CC1)CC(c1ccccc1)=NO2	none
Cn1cc(-c2ccc3c(n2)CN(CCOc2ccccc2)C(=O)CO3)cn1	none
COCCN1CC(Cc2ccccc2C(=O)NC(C)C)CC1=O (configuration not stated)	none
OCc1cc2n(n1)CCCN(Cc1cnc(SCc3ccccc3)nc1)C2	none
CCc1ccc(Nc2sc(C(=O)c3ccc(F)cc3)c(N)c2S(=O)(=O)c2ccccc2)cc1	Pf Dd2 inh 8.9µM
O=C(O)[C@H]1C[C@H](C(=O)NCc2ccccn2)CN(Cc2ccccc2)C1	none
COc1ccc(OC)c(CN2CCNc3cc(Nc4ccccc4)ncc3C2)c1	Pf Dd2 inh 3.55µM
O=C(c1cccnc1)N1CCC(c2nnc3n2C(C(=O)N2CCOCC2)CC3)CC1 (configuration not stated)	none
Cn1nccc1C(=O)N1CCC(Oc2cccnc2)C1 (configuration not stated)	none
O=C(c1cccnc1)N1CCCC(c2nc(C3CCOCC3)no2)C1 (configuration not stated)	none
CCc1ccccc1S(=O)(=O)N1CCCC(Cn2c(C3CC3)nc3cccnc32)C1 (configuration not stated)	none
COc1ccc(Nc2cc3c(cn2)CN(CCc2ccccc2)CCN3)cn1	none
COc1ccc(-c2nn(C)c3sc(C(=O)N4CCN(c5cccc(Cl)c5)CC4)cc23)cc1OC	none
CCC(=O)N1CCc2c(C(=O)NCc3cccc(F)c3)cccc21	none
Cc1ccc(C2Cn3nnc(C(=O)N4CCN(C(=O)c5ccsc5)CC4)c3CO2)cc1 (configuration not stated)	none
CN(CCCc1nccn1C)C(=O)[C@H]1CNC[C@H](C(=O)N2CCOCC2)C1	none
Cn1cc(-c2cnc3[nH]cc(CC(=O)Nc4ccc(N5CCOCC5)cc4)c3c2)cn1	none
CCN(Cc1ccccc1)C(=O)C1CCCN(C(=O)c2cccnc2)CCC(=O)NCC1 (configuration not stated)	none
Cc1cccc(N2CCN(C(=O)c3ccc4c(Cl)c5c(nc4c3)CCCC5)CC2)c1C	Pf Dd2 inh 11µM
CCc1nn(-c2ccc(OC)cc2)c(Oc2ccccc2F)c1CCC(=O)N(CC)CC	none
O=C(c1ccc(Cl)cc1)N1CC2(CCN(C3CCCCC3)CC2)Cc2ccccc21	Pf Dd2 inh 7.08µM
COc1ccc(OC)c(CN2CCNc3cnc(Nc4cccnc4)cc3C2)c1	none
CSc1ccc(-c2ccc(=O)n3c2[C@@H]2C[C@@H](CN(S(=O)(=O)c4cccs4)C2)C3)cc1	Pf Dd2 inh 8.91µM
COc1cc2c(cc1Oc1ccccc1)NC(=O)C21CCN(Cc2ccccn2)CC1	none
O=C(c1cnc2c(c1)N([S+](=O)([O-])c1cccnc1)CCC2)N1CCC(c2ccccc2)CC1	none
COc1ccc(CN2CCNc3cc(Nc4ccccc4)ncc3C2)cc1O	none
O=C1CCN(C(=O)C2CCN(C(=O)C3CCOC3)CC2)CCCCCCN1 (configuration not stated)	none
NCC(=O)N1Cc2ccccc2CC12CCCN(C(=O)c1ccccc1)C2 (configuration not stated)	Pf Dd2 inh 8.9µM
O=C(Nc1ccc(F)cc1)N[C@@H]1C[C@H](CO)[C@@H](O)[C@H]1O	none
COc1ccc(-c2nc(-c3ccccc3)c(-c3ccccc3)[nH]2)cc1Br	none
CCNC(=O)N1CCc2cc(OC)c(OC)cc2C1CNC(=O)C1CC1 (configuration not stated)	none
C=CCNC(=O)N[C@H]1CCN(C(=O)CC(C)(C)C)[C@@H]1C(=O)N(C)CC(N)=O	none
O=C(CC1CCOCC1)NCc1ccc(F)cc1	none
COc1ccc(NC(=O)Cn2cc(S(=O)(=O)N3CCC(C)CC3)c3ccccc3c2=O)cc1Cl	none
CCC1c2nccn2CCCN1C(=O)C1CCOCC1 (configuration not stated)	none
CN1C(=O)Cc2cc(S(=O)(=O)N3CCN(c4ccc(Cl)cc4)CC3)ccc21	none
Clc1ccccc1C1Cn2cnc(-c3nc(-c4ccncc4)no3)c2CO1 (configuration not stated)	Pf Dd2 inh 5.62µM
CC1=C[C@@H](CNC(=O)c2ccccn2)[C@H](C(C)C)C[C@H]1CC(=O)N1CCN(C)CC1	Pf Dd2 inh 11µM
O=C1NC2(CCCN([S+](=O)([O-])c3ccccc3)C2)Oc2ccccc21 (configuration not stated)	none
O=C(O)CCC(=O)N1Cc2ccccc2CC2(CCCN(CCc3ccccc3)C2)C1 (configuration not stated)	none
CC(C)C1c2nccn2CCCN1C(=O)Cn1c(=O)oc2ccccc21 (configuration not stated)	none
O=C(Nc1ccccc1F)N1CC2CCC(C1)N2CC1CCCC1	none
CNC(=O)[C@@H]1CN(S(=O)(=O)c2ccccc2F)C[C@H]1COC	none
CN1CC(=O)N(C2CCNCC2)Cc2c(NCC3CCCCC3)ncnc21	none
O=C(c1ccc2c(Cl)c3c(nc2c1)CCCC3)N1CCN(c2ccccc2F)CC1	none
CNC(=O)[C@@H]1C[C@H](Oc2cccnc2)CN1C(=O)CCc1c[nH]c2ccccc12	none
COCc1nnc(NC(=O)C2c3ccccc3C(=O)N(CC(C)C)C23CCCCC3)s1 (configuration not stated)	Pf Dd2 inh 3.5µM
Cc1ccc(CN2CCSc3ccc(C(=O)N4CCN(c5ccc(Cl)cc5)CC4)cc32)cc1	Pf Dd2 inh 8.9µM
CCOc1ccc(C(=O)N[C@H](c2ccc(OC)c(F)c2)C2CC(O)C2)o1 (some centres not stated)	none
COc1ccc(C(=O)N2[C@@H]3CC[C@H]2CC(NC(=O)c2ccc(F)cc2)C3)c(OC)n1 (some centres not stated)	none
Cc1ccccc1NC(=O)c1c(C)oc2ccc(O)c(CN(C)Cc3ccccc3)c12	Pf Dd2 inh 1.1µM
Cc1ccc(CN(C)Cc2cnc(S(=O)(=O)C(C)C)n2CCc2ccccc2)o1	none
O=C(c1ccc2cc[nH]c2c1)N1CCCC(Cc2noc(-c3ccccn3)n2)C1 (configuration not stated)	none
O=C(Cn1nc2c(cc1=O)CCCC2)N[C@@H](Cc1ccccc1)C(=O)O	none
Cc1nonc1CN(C)C(=O)CC(c1ccccc1)c1ccc2c(c1)OCO2 (configuration not stated)	none
Cc1ccc(-c2nnc(C3CN(C(=O)CC(C)C)CC34CCOCC4)o2)cc1 (configuration not stated)	none
Cc1cc(C)c(CNC(=O)c2cc(-c3cccc4[nH]ccc34)cc3ncn(C)c23)c(=O)[nH]1	none
CO[C@@H]1COCC[C@H]1NC(=O)c1ccc(CSc2ccccn2)cc1	none
O=C(NCCC1CCN(C(=O)Nc2cc(F)ccc2F)CC1)C1CC1	none
CCOc1cccc(-c2noc(-c3ncn4c3COC(c3ccc(F)cc3)C4)n2)c1 (configuration not stated)	none
c1ccc(-c2cc(CC3(NCC4CCCCC4)COC3)no2)nc1	none
CC(C)NC(=O)C1CN(c2ccccc2)C(=O)N1 (configuration not stated)	none
O=C(CCn1cnc2ccccc2c1=O)N1CCCC(Nc2ccccc2)C1 (configuration not stated)	none

Source: PubChem
